Screening data (PubChem)
Shown are actives, neighbours in structure and some others; about 2.1% of the full set was active somewhere.
aDG glyco act = alpha-DG glycosylation activation. Pro5-aDG cells, alpha-DG glycosylation AlphaScreen (IIH6); 0% Pro5, 100% B10-LARGE cell signal. activation, % at 10 µM. 360,000 compounds, 0.22% hits. AID 624168;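 active means activation of at least 8% versus controls, or a plate z-score of at least 8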;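 further: Pro5 are CHO cells carrying HIG-tagged alpha-DG that lacks glycosylation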
Env fusion inh = blocks HIV Env-driven cell-cell fusion; 360,000 compounds, 1.1% hits; inhibition, % at 12.3 µM; HeLa-JRFL Env/CEM21 cell fusion, luciferase; AID 651610;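 active means mean replicate inhibition score of at least 50 and every replicate individually at or above 50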;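 further: 0% = plate neutral controls and 100% = maraviroc near 300 nM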
GalR3 antag = human GalR3 antagonism. O60755. HEK293 GalR3-CNG cAMP membrane potential fluorescence; galR3 body fused to GalR1 C-terminus. inhibition, % at 3 µM. 360,000 compounds, 0.44% hits. AID 651719;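 active means inhibition above the screen-wide average plus 3 SD, cut at about 13% in these data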;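 further: forskolin and galanin both at EC90 stimulate the cells; cAMP rise reported by CNG channel membrane potential dye signal; 0% = forskolin plus galanin with DMSO and 100% = forskolin alone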
COUP-TFII inh = inhibitors of human COUP-TFII (NR2F2); HEK293T NGFI-A luciferase reporter, luminescence; 370,000 compounds, 0.7% hits; inhibition, % at 8.6 µM; P24468; AID 686940;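 active means inhibition above a per-plate cutoff, mean inhibition of test wells between control levels plus 3 SD, cut at about 38% in these data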;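 further: cells cotransfected with COUP-TFII expression vector driving the NGFI-A reporter; 0% = median of COUP-TF2 test wells and 100% = reporter-only cells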
Target sequence (P24468 whole entry, looked up): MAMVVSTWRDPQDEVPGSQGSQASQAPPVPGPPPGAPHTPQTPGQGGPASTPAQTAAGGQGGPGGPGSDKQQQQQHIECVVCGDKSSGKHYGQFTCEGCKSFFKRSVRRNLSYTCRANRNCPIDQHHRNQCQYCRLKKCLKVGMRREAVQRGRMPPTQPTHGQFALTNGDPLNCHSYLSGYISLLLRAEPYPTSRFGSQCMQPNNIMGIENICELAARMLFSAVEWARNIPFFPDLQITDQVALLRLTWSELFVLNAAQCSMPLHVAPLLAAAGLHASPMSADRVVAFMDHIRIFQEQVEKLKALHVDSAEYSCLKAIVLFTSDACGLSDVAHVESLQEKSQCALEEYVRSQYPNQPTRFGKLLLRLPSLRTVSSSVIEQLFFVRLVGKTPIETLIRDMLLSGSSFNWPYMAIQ
Gli-Sufu block = antagonists of Gli-Sufu signaling | AID 588413 | 340,000 compounds, 0.74% hits | Sufu-KO-LIGHT fibroblasts, Gli luciferase reporter luminescence | inhibition, % at 5 µM;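 active means inhibition above about 55%, limit read from the data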;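 further: 0% = DMSO-treated cells and 100% = wells with medium but no cells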
aDG glyco conf = confirmation of alpha dystroglycan glycosylation activators; AID 651671; Pro5-aDG cells, alpha-DG glycosylation, IIH6 AlphaLISA; scaled to LARGE-overexpressing B10 cells as 100%; activation, % at 10 µM (by protocol); shares compounds with aDG glyco act; 600 compounds, 17% hits;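 active means activation of at least 7% in one or more replicates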;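 further: cells exposed to compound for two days before detection; 0% = DMSO-treated Pro5 cells and 100% = DMSO-treated B10-LARGE cells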
* marks the source's active call; other numbers are inactive results; ! = not confirmed by another sample; [ ] = remark or other dose.

O=C(Nc1ccc2c(c1)[C@@H]1C[C@@H](CC(=O)N3CCCCC3)O[C@H](CO)[C@@H]1O2)c1ccc2c(c1)OCO2 was read as Env fusion inh 17.9[16.7 µM].
For Cc1ccc(S(=O)(=O)N[C@H]2CC[C@H](CCn3cc(C(C)C)nn3)O[C@H]2CO)cc1 the results were Env fusion inh -2.9[16.7 µM].
Cc1ccn2c(NC3CCCCC3)c(-c3ccc(SC4CCCCC4)cc3)nc2c1 was read as aDG glyco act 0.1, Env fusion inh 26.8, GalR3 antag -4.8 and COUP-TFII inh -0.6.
`Cc1ccccc1CSc1nnc([C@@H]2CCCN2)o1` gave aDG glyco act 4.8*, Env fusion inh 12.9, GalR3 antag -4.4, COUP-TFII inh 9.9, Gli-Sufu block 43.7 and aDG glyco conf 0.1.
Screening CC(=O)N1c2ccccc2S(=O)(=O)c2ccccc21 returned aDG glyco act 0.1, Env fusion inh -14.6, GalR3 antag -2.6, COUP-TFII inh -2.7 and Gli-Sufu block 24.4.
Screening CNC[C@@H]1OCCCC[C@H](C)Oc2ccc(NS(=O)(=O)c3ccc(Cl)cc3)cc2C(=O)N([C@H](C)CO)C[C@@H]1C returned Env fusion inh -11.8[16.7 µM].
Cn1c(=N)n(CC(=O)c2ccc(Br)cc2)c2ccccc21 was read as aDG glyco act 4.8*, Env fusion inh -218.6, GalR3 antag -7.3, COUP-TFII inh -54.1, Gli-Sufu block -56.4 and aDG glyco conf 6.1*.
Screening Cc1cc(C)c(C#N)c(SCC(=O)c2ccccc2)n1 returned aDG glyco act -0.1, Env fusion inh -2.3, GalR3 antag -5.0, COUP-TFII inh 8.3 and Gli-Sufu block 5.8.
Screening CC/C(=N\NC(=S)Nc1cc(C)ccc1C)c1ccc(OC(F)F)cc1 returned aDG glyco act 5.7*, Env fusion inh -3.6, GalR3 antag -3.8, COUP-TFII inh 6.2, Gli-Sufu block -2.8 and aDG glyco conf -0.3.
CN(C)C(=O)OCc1c(-c2ccccc2)ncc2ccccc12 was read as Env fusion inh -15.6, GalR3 antag -2.8, COUP-TFII inh 3.2 and Gli-Sufu block 5.1.
`Cc1ccc(Cc2c(-c3cccc(Cl)c3)nc3ccc(Cl)cn23)cc1` gave aDG glyco act 0.1, Env fusion inh -78.2, GalR3 antag -7.3 and COUP-TFII inh -31.4.
O=C(Nc1ccc2c(c1)[C@@H]1C[C@H](CC(=O)N3CCc4ccccc4C3)O[C@H](CO)[C@@H]1O2)c1cccnc1 was read as Env fusion inh -4.6[16.7 µM].
Cc1noc(C)c1S(=O)(=O)Nc1ccc2c(c1)C(=O)N([C@H](C)CO)C[C@@H](C)[C@@H](CN(C)C(=O)CCCN(C)C)OCCCC[C@H](C)O2 was read as Env fusion inh 0.9[16.7 µM].
`C[C@@H]1CN([C@@H](C)CO)C(=O)c2ccccc2-c2ccccc2CO[C@H]1CN(C)C(=O)c1ccncc1` gave Env fusion inh -10.4[16.7 µM].
Cc1cc(-c2nn(-c3ccccc3)cc2/C=C2\SC(N)=NC2=O)ccc1OC(C)C was read as aDG glyco act 6.0*, GalR3 antag -1.9, COUP-TFII inh 1.5, Gli-Sufu block -2.1 and aDG glyco conf -0.9.
CCn1cc(C(=O)N2CCCC(C(=O)c3ccc4ccccc4c3)C2)cn1 (configuration not stated) was read as aDG glyco act 5.5*, Env fusion inh -5.9, GalR3 antag -1.9, COUP-TFII inh 8.2, Gli-Sufu block 0.4 and aDG glyco conf -0.8.
`N#Cc1ccsc1NC(=O)c1ccc2ncsc2c1` gave aDG glyco act 14.6*, Env fusion inh -12.6, GalR3 antag -6.9, COUP-TFII inh -26.0 and aDG glyco conf 5.5*.
`Cc1cc(C)cc(SCc2noc(C(=O)NCCN(C)C)c2C(=O)NCCN(C)C)c1` gave aDG glyco act 7.2*, Env fusion inh 1.8, GalR3 antag -8.2, COUP-TFII inh -13.7, Gli-Sufu block 15.1 and aDG glyco conf 1.1.
Screening COc1ccc2c(Cl)c(-c3nnc(SCC(=O)c4ccccc4)n3C)sc2c1 returned aDG glyco act 4.3*, GalR3 antag 7.3, COUP-TFII inh 15.7, Gli-Sufu block -4.9 and aDG glyco conf 0.7.
For CN(CC(=O)Nc1cccc(F)c1)C(=O)c1ccc(N2C(=O)c3ccccc3C2=O)cc1 the results were aDG glyco act 5.1*, GalR3 antag -4.0, COUP-TFII inh -10.9, Gli-Sufu block -5.5 and aDG glyco conf -1.0.
`Cc1cccc(NC(=S)N(CCCN2CCCC2)Cc2cccn2Cc2ccc(Cl)cc2)c1` gave aDG glyco act 2.8*, Env fusion inh 8.2, GalR3 antag -5.3, COUP-TFII inh -9.4, Gli-Sufu block 5.1 and aDG glyco conf 10.9*.
For CCOC(=O)/C(=C\c1ccccc1)C(=O)c1cc(C(C)=O)c(Nc2ccccc2)s1 the results were aDG glyco act -0.5, GalR3 antag -4.6, COUP-TFII inh -3.0 and Gli-Sufu block 11.1.
For CCn1c(Cc2ccccc2)nnc1SCC(=O)Nc1cc(C)on1 the results were aDG glyco act 43.9*, Gli-Sufu block -2.7 and aDG glyco conf -0.6.
`COc1cc(CNC(=O)Nc2nc(C(N)Cc3ccc(Cl)cc3)cs2)cc(OC)c1OC` (configuration not stated) gave aDG glyco act 5.8*, Env fusion inh 25.8, GalR3 antag -5.9, COUP-TFII inh -6.7 and aDG glyco conf 5.9*.
`Cc1ccc(CS(=O)Cc2ccc(C(=O)NCc3cccs3)o2)cc1` (configuration not stated) gave aDG glyco act 6.1*, Env fusion inh -3.3, GalR3 antag 1.3, COUP-TFII inh -4.5, Gli-Sufu block -3.6 and aDG glyco conf 0.0.
Cc1ccn2c(NC3CCCCC3)c(-c3cccc(SC4CCCCC4)c3)nc2c1 was read as aDG glyco act 5.7*!, Env fusion inh 35.0, GalR3 antag -1.8, COUP-TFII inh 4.7, Gli-Sufu block 4.0 and aDG glyco conf 1.0.
`CCCCOc1ccc(C(=O)Nc2cccc(C)n2)cc1` gave aDG glyco act 6.3*, Env fusion inh -34.4, GalR3 antag -5.7, COUP-TFII inh -25.9, Gli-Sufu block -50.0 and aDG glyco conf -1.1.
`Clc1ccc(SCc2csc(N3CCOCC3)n2)cc1` gave aDG glyco act -0.1, Env fusion inh -13.0, GalR3 antag -5.2, COUP-TFII inh -17.8 and Gli-Sufu block -12.8.
Screening O=C(Nc1ccc(OC(F)(F)F)cc1)c1ccc2nccnc2c1 returned aDG glyco act 5.5*, Env fusion inh 0.9, GalR3 antag -4.6, COUP-TFII inh 11.3, Gli-Sufu block -3.3 and aDG glyco conf -0.4.
Screening O=C(CN1CCOCC1)NCC[C@@H]1CC[C@H](NC(=O)Cc2ccccn2)[C@@H](CO)O1 returned Env fusion inh -14.2[16.7 µM].
`CC(C)NC(=O)N(C)C[C@H]1Oc2c(NC(=O)Nc3ccc4c(c3)OCO4)cccc2C(=O)N([C@@H](C)CO)C[C@H]1C` gave Env fusion inh -6.1[16.7 µM].
